# Source: PubChem BioAssay
# Where “and” joins values, the source holds several entries; their conditions need not be identical. Identical values can stand only once. Inconclusive results are not listed. For part of these data: Measured potencies and affinities stand elsewhere. Calls of active or inactive are those of the source. Unless noted, no rule for the calls is given here.
# What was measured:
# [1] = polyglutamine-triggered caspase-3 activation inhibitors, cell-based (AID 1583); details: polyglutamine-induced caspase-3 activation, cell assay; stronger effect = higher value;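 tested at 10 µM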
# [2] = suppressors of polyQ aggregation in yeast, 75Q-TubU reporter (AID 1593); details: Yeast 75Q polyglutamine aggregation reporter
# [3] = rescue of polyQ-huntingtin neuronal dysfunction in worms, whole organism, C. elegans mechanosensory neurons, N-terminal huntingtin (AID 1599); details: touch response, stronger effect = higher value
# [4] = inhibitors of mitochondrial cytochrome c release, biochemical, purified mitochondria (AID 1603); details: stronger effect = lower value;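 also: mouse liver mitochondria challenged with calcium chloride; signal normalized to the plate average as 100%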
# [5] = inhibitors of polyQ protein aggregation (AID 1604); details: polyglutamine-induced protein aggregation inhibition assay; stronger effect = higher value; tested at 2.5 µM
# [6] = molecular target: ATP-dependent translocase ABCB1 (Homo sapiens) (UniProt P08183); experiment: MDR1 (ABCB1) efflux transporter inhibition, cell-based (AID 377; in the data active = fluorescence slope change above about 50%); details: MDR1-expressing cells, fluorescent substrate accumulation slope; stronger effect = higher value; concentration not given here
# [7] = protection of motor neurons from glutamate death, cell-based, TUNEL DNA degradation staining, MNGlu (AID 1594); details: glutamate-induced death, at 1 µM, stronger effect = higher value
# [8] = molecular target: Huntingtin (Homo sapiens) (UniProt P42858); experiment: inhibitors of mutant Htt aggregation in vitro, dose response, QA1 (AID 1584); details: in vitro mutant huntingtin aggregation assay; confirmation test; at 10 µM; stronger effect = lower value
# [9] = inhibitors of polyQ aggregate elongation, biochemical, solid-phase synthetic aggregates, QA3 (AID 1585); details: biotin-polyQ incorporation; EC50: measured here: elongation inhibition potency; inhibition: at 100 µM, stronger effect = higher value
# [10] = mitochondrial permeability transition inhibitors (AID 1580); details: isolated mitochondria, permeability transition inhibition
# ATP-dependent translocase ABCB1 (Homo sapiens), sequence (P08183 whole entry, looked up): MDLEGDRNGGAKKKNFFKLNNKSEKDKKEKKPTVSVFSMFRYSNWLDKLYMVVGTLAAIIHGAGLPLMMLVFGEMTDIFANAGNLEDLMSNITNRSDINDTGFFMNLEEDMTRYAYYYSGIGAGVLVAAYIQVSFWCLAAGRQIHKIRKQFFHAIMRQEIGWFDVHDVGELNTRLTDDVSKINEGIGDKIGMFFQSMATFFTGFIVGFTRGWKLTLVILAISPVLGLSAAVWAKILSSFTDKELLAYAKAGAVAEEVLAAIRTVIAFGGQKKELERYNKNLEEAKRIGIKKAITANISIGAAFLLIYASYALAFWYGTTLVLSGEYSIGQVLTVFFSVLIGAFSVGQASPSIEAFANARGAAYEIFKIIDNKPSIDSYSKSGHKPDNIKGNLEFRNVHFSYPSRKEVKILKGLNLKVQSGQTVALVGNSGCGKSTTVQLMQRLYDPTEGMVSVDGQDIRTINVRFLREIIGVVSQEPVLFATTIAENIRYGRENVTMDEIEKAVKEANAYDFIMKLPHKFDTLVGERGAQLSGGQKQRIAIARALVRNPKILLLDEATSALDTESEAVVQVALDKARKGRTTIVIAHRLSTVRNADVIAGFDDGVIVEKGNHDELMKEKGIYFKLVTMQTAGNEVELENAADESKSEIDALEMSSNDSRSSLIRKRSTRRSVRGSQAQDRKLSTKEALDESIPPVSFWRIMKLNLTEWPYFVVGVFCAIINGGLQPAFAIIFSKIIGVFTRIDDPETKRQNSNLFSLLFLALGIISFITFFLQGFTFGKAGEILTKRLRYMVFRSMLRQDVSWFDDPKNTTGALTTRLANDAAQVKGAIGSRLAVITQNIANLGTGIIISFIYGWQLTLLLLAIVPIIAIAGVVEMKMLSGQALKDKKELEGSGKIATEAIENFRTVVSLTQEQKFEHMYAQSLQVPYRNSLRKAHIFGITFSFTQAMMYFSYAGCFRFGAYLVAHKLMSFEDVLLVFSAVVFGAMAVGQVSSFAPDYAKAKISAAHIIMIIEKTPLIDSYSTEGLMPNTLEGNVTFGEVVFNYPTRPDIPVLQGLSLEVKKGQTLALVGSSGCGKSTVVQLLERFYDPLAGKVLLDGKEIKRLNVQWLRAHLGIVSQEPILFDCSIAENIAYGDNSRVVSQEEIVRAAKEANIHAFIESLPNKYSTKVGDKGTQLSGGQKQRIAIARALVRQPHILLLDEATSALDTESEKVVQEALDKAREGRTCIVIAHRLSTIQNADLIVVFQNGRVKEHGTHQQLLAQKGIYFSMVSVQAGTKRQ
# Huntingtin (Homo sapiens), sequence (P42858 whole entry, looked up): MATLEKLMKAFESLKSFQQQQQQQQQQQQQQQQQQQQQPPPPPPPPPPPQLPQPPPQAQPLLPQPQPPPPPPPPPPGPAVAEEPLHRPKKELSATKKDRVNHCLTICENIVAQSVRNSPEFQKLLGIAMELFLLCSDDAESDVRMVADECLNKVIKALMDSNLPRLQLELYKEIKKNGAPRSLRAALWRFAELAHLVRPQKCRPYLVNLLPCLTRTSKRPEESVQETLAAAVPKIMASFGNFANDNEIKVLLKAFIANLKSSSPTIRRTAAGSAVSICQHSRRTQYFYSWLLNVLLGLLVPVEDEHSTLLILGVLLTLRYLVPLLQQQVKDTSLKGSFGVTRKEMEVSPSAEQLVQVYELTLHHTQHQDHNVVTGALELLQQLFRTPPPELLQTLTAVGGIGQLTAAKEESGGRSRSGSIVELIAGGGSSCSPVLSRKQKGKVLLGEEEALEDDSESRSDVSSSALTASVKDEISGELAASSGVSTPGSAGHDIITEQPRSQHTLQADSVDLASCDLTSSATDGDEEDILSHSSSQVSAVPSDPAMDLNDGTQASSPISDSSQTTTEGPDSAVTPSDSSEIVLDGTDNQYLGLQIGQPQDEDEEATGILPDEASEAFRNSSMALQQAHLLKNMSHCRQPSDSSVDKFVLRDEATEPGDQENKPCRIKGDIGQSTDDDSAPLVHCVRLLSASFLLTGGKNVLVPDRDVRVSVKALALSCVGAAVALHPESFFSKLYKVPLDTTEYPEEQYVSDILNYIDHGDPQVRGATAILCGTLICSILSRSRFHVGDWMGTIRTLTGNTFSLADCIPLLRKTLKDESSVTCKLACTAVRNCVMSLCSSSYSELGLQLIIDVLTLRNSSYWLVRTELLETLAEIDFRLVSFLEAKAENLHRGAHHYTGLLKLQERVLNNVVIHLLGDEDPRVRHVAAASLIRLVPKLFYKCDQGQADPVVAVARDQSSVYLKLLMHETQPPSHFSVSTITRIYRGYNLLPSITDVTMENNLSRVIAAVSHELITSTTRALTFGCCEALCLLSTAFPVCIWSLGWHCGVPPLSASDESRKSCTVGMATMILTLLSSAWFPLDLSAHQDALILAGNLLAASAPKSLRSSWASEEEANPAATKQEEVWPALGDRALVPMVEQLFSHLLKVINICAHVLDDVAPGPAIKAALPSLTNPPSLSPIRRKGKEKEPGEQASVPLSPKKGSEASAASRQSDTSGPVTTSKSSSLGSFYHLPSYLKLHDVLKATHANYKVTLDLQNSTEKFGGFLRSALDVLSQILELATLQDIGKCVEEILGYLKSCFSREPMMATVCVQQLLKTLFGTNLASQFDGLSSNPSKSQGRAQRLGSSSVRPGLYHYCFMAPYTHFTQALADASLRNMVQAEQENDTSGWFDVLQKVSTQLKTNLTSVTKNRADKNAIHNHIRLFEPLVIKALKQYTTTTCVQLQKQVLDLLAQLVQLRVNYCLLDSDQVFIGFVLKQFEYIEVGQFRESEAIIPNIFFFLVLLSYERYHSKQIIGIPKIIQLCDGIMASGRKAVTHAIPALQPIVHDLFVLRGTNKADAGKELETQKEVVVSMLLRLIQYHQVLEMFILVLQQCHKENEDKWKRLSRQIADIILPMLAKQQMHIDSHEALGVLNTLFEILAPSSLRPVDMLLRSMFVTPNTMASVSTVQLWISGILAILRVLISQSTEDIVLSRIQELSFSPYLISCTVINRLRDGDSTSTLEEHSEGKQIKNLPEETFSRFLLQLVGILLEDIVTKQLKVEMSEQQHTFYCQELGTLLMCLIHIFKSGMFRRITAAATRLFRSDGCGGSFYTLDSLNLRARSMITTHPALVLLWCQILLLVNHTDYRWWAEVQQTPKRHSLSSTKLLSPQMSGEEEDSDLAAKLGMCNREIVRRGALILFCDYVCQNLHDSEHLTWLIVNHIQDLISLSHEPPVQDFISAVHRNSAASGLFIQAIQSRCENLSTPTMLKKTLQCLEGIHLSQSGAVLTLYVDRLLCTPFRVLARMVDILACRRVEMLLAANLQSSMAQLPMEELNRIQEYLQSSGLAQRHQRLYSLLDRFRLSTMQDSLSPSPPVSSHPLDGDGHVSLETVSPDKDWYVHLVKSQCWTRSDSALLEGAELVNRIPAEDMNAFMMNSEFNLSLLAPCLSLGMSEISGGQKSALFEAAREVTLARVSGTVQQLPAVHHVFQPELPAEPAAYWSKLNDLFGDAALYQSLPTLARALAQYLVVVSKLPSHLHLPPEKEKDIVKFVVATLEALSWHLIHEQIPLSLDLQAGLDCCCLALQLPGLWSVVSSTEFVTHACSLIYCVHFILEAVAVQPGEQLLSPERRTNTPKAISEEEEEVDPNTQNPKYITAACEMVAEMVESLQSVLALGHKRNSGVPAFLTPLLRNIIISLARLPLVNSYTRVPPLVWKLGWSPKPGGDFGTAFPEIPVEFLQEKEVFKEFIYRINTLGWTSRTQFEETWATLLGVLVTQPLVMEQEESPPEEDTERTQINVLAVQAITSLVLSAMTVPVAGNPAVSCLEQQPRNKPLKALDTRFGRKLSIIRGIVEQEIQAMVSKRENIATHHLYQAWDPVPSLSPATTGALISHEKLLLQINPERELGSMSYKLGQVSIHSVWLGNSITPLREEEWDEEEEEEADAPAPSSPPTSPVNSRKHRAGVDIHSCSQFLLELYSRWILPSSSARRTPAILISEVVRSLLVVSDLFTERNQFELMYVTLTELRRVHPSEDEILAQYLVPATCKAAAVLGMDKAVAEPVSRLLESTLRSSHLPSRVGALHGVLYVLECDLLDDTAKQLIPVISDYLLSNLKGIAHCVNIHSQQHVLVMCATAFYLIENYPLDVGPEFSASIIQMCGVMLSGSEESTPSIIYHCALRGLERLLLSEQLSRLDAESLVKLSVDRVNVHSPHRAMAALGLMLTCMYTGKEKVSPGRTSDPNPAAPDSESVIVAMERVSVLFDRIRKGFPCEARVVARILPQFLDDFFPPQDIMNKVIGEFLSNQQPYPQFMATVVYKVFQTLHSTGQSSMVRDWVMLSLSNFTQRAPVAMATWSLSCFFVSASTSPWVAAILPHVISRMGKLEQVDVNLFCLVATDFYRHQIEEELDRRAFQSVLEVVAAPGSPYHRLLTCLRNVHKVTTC
compound,measurement,setting,value
Nc1ccc(C(=O)NCC(=O)O)cc1,inhibition,[1],5.11%
same,score,[2],1.21
same,rescue above control,[3],11.2
same,cytochrome c release ratio,[4],1.41
same,inhibition of aggregation,[5],83.6%
CC(=O)NCCCCCC(=O)O,inhibition,[1],22.1%
same,score,[2],1.42
same,rescue above control,[3],-0.56
same,cytochrome c release ratio,[4],1.37
same,inhibition of aggregation,[5],74.4%
O=C1c2ccccc2C(=O)C1c1ccccc1,inhibition,[1],16.8%
same,score,[2],0.9
same,rescue above control,[3],2.74
same,cytochrome c release ratio,[4],0.89
same,inhibition of aggregation,[5],3.03%
O=C(CCBr)N1CCN(C(=O)CCBr)CC1,inhibition,[1],-31.6%
same,score,[2],0.93
same,rescue above control,[3],9.78
same,cytochrome c release ratio,[4],0.86
same,inhibition of aggregation,[5],52.8%
CC(N)CCCC(C)(C)O (stereo unspecified),inhibition,[1],23.3%
same,score,[2],1.12
same,rescue above control,[3],-5.82
same,cytochrome c release ratio,[4],0.68
same,inhibition of aggregation,[5],19.1%
CCCCCCCCNC(C)C(O)c1ccc(SC(C)C)cc1 (stereo unspecified),inhibition,[1],71.7%
same,score,[2],-1.11
same,rescue above control,[3],0
same,cytochrome c release ratio,[4],0.61
same,inhibition of aggregation,[5],63%
NS(=O)(=O)c1cc2c(cc1Cl)NC(CSCc1ccccc1)=NS2(=O)=O,fluorescence slope change,[6],78.4% (active)
same,inhibition,[1],25.2%
same,score,[2],1.43
same,protection,[7],57% (active)
same,rescue above control,[3],-12.2
same,cytochrome c release ratio,[4],1.07
same,inhibition of aggregation,[5],47.9%
CCn1cc(C(=O)O)c(=O)c2cc(F)c(N3CCNC(C)C3)c(F)c21 (stereo unspecified),inhibition,[1],-6.75%
same,score,[2],1.15
same,rescue above control,[3],3.68
same,cytochrome c release ratio,[4],1.13
same,inhibition of aggregation,[5],80.3%
O=C1c2c(O)cccc2Cc2cccc(O)c21,inhibition,[1],18.6%
same,aggregation ratio,[8],0.75
same,score,[2],1.5
same,rescue above control,[3],0.38
same,cytochrome c release ratio,[4],0.41
same,inhibition of aggregation,[5],37.9%
Nc1nc(=S)c2[nH]cnc2[nH]1,inhibition,[1],7.19%
same,score,[2],1.07
same,rescue above control,[3],-10.2
same,cytochrome c release ratio,[4],0.96
same,inhibition of aggregation,[5],83.1%
NCCCC(=O)O,inhibition,[1],15.3%
same,score,[2],1.12
same,rescue above control,[3],-4.87
same,cytochrome c release ratio,[4],0.87
same,inhibition of aggregation,[5],18.5%
C[N+]1(CCCCC[N+]2(C)CCCC2)CCCC1,inhibition,[1],-38.1%
same,score,[2],1.14
same,rescue above control,[3],1.54
same,cytochrome c release ratio,[4],0.89
same,inhibition of aggregation,[5],49%
CCCN(CCC)C(=O)C(CCC(=O)O)NC(=O)c1ccccc1 (stereo unspecified),inhibition,[1],14.9%
same,score,[2],1.14
same,rescue above control,[3],-3.65
same,cytochrome c release ratio,[4],1.15
same,inhibition of aggregation,[5],68.3%
COc1ccc(C2C(=O)c3ccccc3C2=O)cc1,inhibition,[1],2.6%
same,score,[2],0.47
same,rescue above control,[3],-9.34
same,cytochrome c release ratio,[4],1.11
same,inhibition of aggregation,[5],79.6%
Cc1cc(CC(=O)O)n(C)c1C(=O)c1ccc(Cl)cc1,inhibition,[1],-20.4%
same,score,[2],0.85
same,rescue above control,[3],20.8
same,cytochrome c release ratio,[4],0.92
same,inhibition of aggregation,[5],83.3%
C[n+]1ccccc1/C=N/O,inhibition,[1],17.5%
same,score,[2],1.27
same,rescue above control,[3],6.93
same,cytochrome c release ratio,[4],1.18
same,inhibition of aggregation,[5],91.3%
CCC(=O)c1c(O)cc(O)cc1O,inhibition,[1],6.37%
same,score,[2],0.94
same,rescue above control,[3],-3.67
same,cytochrome c release ratio,[4],1.29
same,inhibition of aggregation,[5],38.9%
NC(=O)NC1NC(=O)NC1=O (stereo unspecified),inhibition,[1],2.28%
same,score,[2],1.2
same,rescue above control,[3],-1.57
same,cytochrome c release ratio,[4],0.93
same,inhibition of aggregation,[5],74.6%
C=C1c2cccc(O)c2C(O)=C2C(=O)[C@]3(O)C(O)=C(C(N)=O)C(=O)[C@@H](N(C)C)[C@@H]3[C@@H](O)[C@H]12,inhibition,[1],-86.7%
same,EC50,[9],132 µM
same,inhibition,[9],60% (active)
same,score,[2],0.99
same,rescue above control,[3],0
same,cytochrome c release ratio,[4],0.49
same,inhibition of aggregation,[5],29.5%
NC(=O)N/N=C/c1ccc([N+](=O)[O-])o1,inhibition,[1],21.9%
same,score,[2],1.11
same,rescue above control,[3],14.1
same,cytochrome c release ratio,[4],1.45
same,inhibition of aggregation,[5],74.9%
COc1ccc2[nH]cc(CCNC(C)=O)c2c1,inhibition,[1],-10%
same,score,[2],1.34
same,rescue above control,[3],0.33
same,cytochrome c release ratio,[4],0.49
same,inhibition of aggregation,[5],46.1%
CC(=O)OC/C=C(C)/C=C/C=C(C)/C=C/C1=C(C)CCCC1(C)C,inhibition,[1],-4.49%
same,score,[2],1.02
same,rescue above control,[3],0.33
same,cytochrome c release ratio,[4],1.12
same,inhibition of aggregation,[5],85.2%
CCN(CC)CCNc1ccc(CO)c2sc3ccccc3c(=O)c12,fluorescence slope change,[6],-2.7% (inactive)
same,inhibition,[1],2.1%
same,EC50,[9],71 µM
same,inhibition,[9],82.8% (active)
same,score,[2],1.79
same,rescue above control,[3],-7.32
same,cytochrome c release ratio,[4],1.54
same,inhibition of aggregation,[5],91.6%
Oc1c(Cl)cc(Cl)cc1Sc1cc(Cl)cc(Cl)c1O,EC50,[10],0.3 µM (active)
same,inhibition,[1],-9.02%
same,score,[2],-0.24
same,rescue above control,[3],9.15
same,cytochrome c release ratio,[4],0.74
same,inhibition of aggregation,[5],-7.69%
Cc1nnc(NS(=O)(=O)c2ccc(N)cc2)s1,fluorescence slope change,[6],9.7% (inactive)
same,inhibition,[1],18.6%
same,score,[2],1.23
same,protection,[7],35% (active)
same,rescue above control,[3],-5.75
same,cytochrome c release ratio,[4],1.01
same,inhibition of aggregation,[5],68.2%
COc1cc(NS(=O)(=O)c2ccc(N)cc2)ncn1,inhibition,[1],-4.01%
same,score,[2],1.09
same,rescue above control,[3],33.1
same,cytochrome c release ratio,[4],0.96
same,inhibition of aggregation,[5],88.9%
CCCCC1C(=O)N(c2ccccc2)N(c2ccccc2)C1=O,inhibition,[1],9.66%
same,score,[2],0.64
same,rescue above control,[3],2.39
same,cytochrome c release ratio,[4],0.96
same,inhibition of aggregation,[5],76%
CCCOc1ccc2nc(NC(=O)OC)[nH]c2c1,inhibition,[1],0.98%
same,score,[2],1.01
same,rescue above control,[3],0
same,cytochrome c release ratio,[4],0.9
same,inhibition of aggregation,[5],22.1%
CCOC(=O)C(C)(C)Oc1ccc(Cl)cc1,inhibition,[1],24.9% and 18.3%
same,score,[2],0.66 and 0.84
same,rescue above control,[3],-9.07 and 5.03
same,cytochrome c release ratio,[4],0.65 and 0.84
same,inhibition of aggregation,[5],70.5% and -5.88%
Nc1ccc(S(=O)(=O)Nc2ccnn2-c2ccccc2)cc1,inhibition,[1],-0.92%
same,score,[2],1.43
same,rescue above control,[3],-6.57
same,cytochrome c release ratio,[4],0.99
same,inhibition of aggregation,[5],4.55%
O=C1C(O)=C(O)C(=O)C(O)=C1O,inhibition,[1],0.61%
same,score,[2],0.92
same,rescue above control,[3],-5.82
same,cytochrome c release ratio,[4],1.43
same,inhibition of aggregation,[5],8.97%
Cc1ccc(C(=O)C(C)CN2CCCCC2)cc1 (stereo unspecified),inhibition,[1],-24.9%
same,score,[2],0.57
same,rescue above control,[3],-2.41
same,cytochrome c release ratio,[4],0.96
same,inhibition of aggregation,[5],37.2%
CCN1CCCC(OC(=O)C(c2ccccc2)c2ccccc2)C1 (stereo unspecified),inhibition,[1],7.55%
same,score,[2],1.33
same,rescue above control,[3],-11.5
same,cytochrome c release ratio,[4],1.06
same,inhibition of aggregation,[5],23.6%
N=C(N)N,inhibition,[1],11.9%
same,score,[2],0.82
same,rescue above control,[3],-2.24
same,cytochrome c release ratio,[4],0.89
same,inhibition of aggregation,[5],73.1%
O=C(O)c1ccc(S(=O)(=O)N(Cl)Cl)cc1,inhibition,[1],18.5%
same,score,[2],1.25
same,rescue above control,[3],8.13
same,cytochrome c release ratio,[4],0.74
same,inhibition of aggregation,[5],56.3%
